Laboratory results from PubChem BioAssay (EPA / NIEHS).
A structure can be active in one record and inactive in another. Calls of active or inactive are those of the source. The calls were made as follows: active = hit-call score of the fitted dose curve at least 0.9, where 1 is the maximum; inactive = score below 0.9.

Tests used:
[1] = APR_HepG2_P-H2AX_72hr: Apredica 72-hour HepG2 Assay for H2AX Phosphorylation (AID 2282916); details: imaging, actives raise or lower the signal;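 also: phospho-histone H2A.x immunostain intensity per cell marking DNA damage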
In short: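 Phospho-histone H2A.x immunofluorescence, multiplexed with Hoechst and c-Jun, quantified by high-content imaging. Compounds applied to HepG2 for 72 h across ten concentrations (0.39–200 uM, 0.5% DMSO), in duplicate; DMSO baseline.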

[2] = APR_HepG2_MitoMembPot_72hr: Apredica 72-hour HepG2 Assay for Mitochondrial Membrane Potential (AID 2282917); details: imaging, actives raise or lower the signal
In short: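 Membrane potential read by MitoTracker Red CMXRos (250 nM, 30 min, pre-fixation) fluorescence imaging of HepG2 after 72 hr exposure. Ten concentrations, 0.39–200 uM, duplicate wells, 0.5% DMSO; fitted in both directions against DMSO baseline.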

[3] = APR_HepG2_MitoticArrest_72hr: Apredica 72-hour HepG2 Assay for Mitotic Arrest (AID 2282918); details: high-content imaging, actives raise or lower the signal
In short: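 Mitotic arrest in HepG2 is scored from phospho-histone H3 staining after 72 hr dosing across 0.39–200 uM, with DMSO at 0.5% v/v. Nuclei are identified by Hoechst 33342 and fluorescence intensity is quantified per cell.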

[4] = APR_HepG2_MicrotubuleCSK_72hr: Apredica 72-hour HepG2 Assay for Microtubule CSK Stabilty (AID 2282919); details: HepG2 microtubule cytoskeleton, high-content imaging, actives raise or lower the signal
In short: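 High-content imaging of alpha-tubulin staining in fixed HepG2 cells after 72 hr treatment with ten concentrations from 0.39 to 200 uM (0.5% DMSO). Fitting was bidirectional against DMSO; taxol served as positive control.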

[5] = APR_HepG2_P-H2AX_24hr: Apredica 24-hour HepG2 Assay for H2AX Phosphorylation (AID 2282920); details: high-content imaging, actives raise or lower the signal
In short: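 Signal comes from a FITC-labeled secondary detecting phospho-histone H2A.x in fixed HepG2 cells, quantified by automated imaging at 20x. Dosing ran 24 hr across 0.39–200 uM with 0.5% v/v DMSO.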

[6] = APR_HepG2_StressKinase_72hr: Apredica 72-hour HepG2 Assay for Stress Kinase (AID 2282921); details: HepG2 stress kinase (phospho-c-Jun) imaging, actives raise or lower the signal
In short: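 Stress kinase signal is phospho-c-Jun immunofluorescence (1:500 primary, Cy3 secondary) in fixed, permeabilized human HepG2 cells imaged at 20x. Exposure lasted 72 hr over ten concentrations from 0.39 to 200 uM, 0.5% DMSO, in duplicate. Bidirectional fit versus DMSO.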

[7] = APR_HepG2_StressKinase_24hr: Apredica 24-hour HepG2 Assay for Stress Kinase (AID 2282922); details: HepG2 stress kinase (phospho-c-Jun) imaging, actives raise or lower the signal
In short: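 High-content imaging of phospho-c-Jun immunofluorescence in fixed, permeabilized HepG2 cells after 24 h dosing. Ten concentrations, 0.39 to 200 uM, run in duplicate at 0.5% v/v DMSO; gain or loss of signal versus DMSO.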

[8] = APR_HepG2_MitoMass_72hr: Apredica 72-hour HepG2 Assay for Mitochondrial Mass (AID 2282924); details: high-content imaging, actives raise or lower the signal;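 also: MitoTracker Red CMXRos stain intensity per cell imaged as mitochondrial mass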
In short: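 Readout is imaged MitoTracker Red (250 nM, 30 min, pre-fixation) signal, fitted bidirectionally against DMSO baseline. Human HepG2 liver cells received compound 0.39–200 uM in duplicate for 72 hr, final DMSO 0.5%.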

[9] = APR_HepG2_NuclearSize_72hr: Apredica 72-hour HepG2 Assay for Nuclear Size (AID 2282925); details: high-content imaging, actives raise or lower the signal
In short: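 Nuclear size was read by high-content imaging of Hoechst 33342 stain after formaldehyde fixation. Compounds ran 72 h on HepG2 at 0.39 to 200 uM, with final DMSO 0.5% v/v. Curves fitted both directions relative to DMSO control.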

[10] = ATG_CRE_CIS: Attagene CIS-FACTORIAL HepG2 Assay for human cAMP Responsive Element (CRE) binding protein 3 (AID 2282926); details: HepG2 CRE cis-reporter, Attagene multiplexed mRNA; actives raise or lower the signal
In short: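 Cells carrying cis-regulated reporter constructs respond through their own endogenous factors. After 24 h treatment, RNA is reverse-transcribed, amplified, labelled and sized by capillary electrophoresis; up- and down-regulation are both scored against vehicle.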

[11] = biological target: CCAAT/enhancer-binding protein beta (Homo sapiens) (UniProt P17676); experiment: ATG_C_EBP_CIS: Attagene CIS-FACTORIAL HepG2 Assay for human CCAAT/Enhancer Binding Protein (C/EBP) beta (AID 2282927); details: HepG2 Attagene cis-factorial transcription factor reporter; actives raise or lower the signal
CCAAT/enhancer-binding protein beta (Homo sapiens), sequence (P17676 whole entry, looked up): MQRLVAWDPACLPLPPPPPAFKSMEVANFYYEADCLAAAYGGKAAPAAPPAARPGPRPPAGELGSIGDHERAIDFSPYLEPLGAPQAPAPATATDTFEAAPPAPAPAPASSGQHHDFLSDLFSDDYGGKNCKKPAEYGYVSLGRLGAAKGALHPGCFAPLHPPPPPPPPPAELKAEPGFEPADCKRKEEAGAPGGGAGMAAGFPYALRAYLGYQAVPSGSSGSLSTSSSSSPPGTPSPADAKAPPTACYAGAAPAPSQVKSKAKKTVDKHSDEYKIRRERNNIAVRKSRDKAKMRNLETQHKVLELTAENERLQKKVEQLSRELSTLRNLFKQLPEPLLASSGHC
In short: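 Endogenous transcription factor activity in human liver HepG2 cells is inferred from induction of a CEBPB-linked reporter mRNA. Exposure lasts 24 h; activity is fitted in both directions relative to DMSO.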

[12] = ATG_CMV_CIS: Attagene CIS-FACTORIAL HepG2 Assay for human CMV (Internal Marker) (AID 2282928); details: HepG2 CMV promoter reporter, transcription factor profiling; actives raise or lower the signal;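 also: endpoint acts as a background internal control marker rather than a target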
In short: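 Fluorescence intensity of RT-PCR-derived reporter fragments, resolved by capillary electrophoresis, gives the signal. HepG2 liver cells bearing transfected cis-element reporters were treated 24 h; activity in either direction was fit relative to DMSO-treated controls.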

[13] = ATG_DR4_LXR_CIS: Attagene CIS-FACTORIAL HepG2 Assay for human Liver X Receptor (LXR), DR4 submotif (AID 2282929); details: HepG2 Attagene DR4 cis-reporter, mRNA transcription; actives raise or lower the signal
In short: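 Fluorescence intensity of labelled reporter cDNA fragments, separated by capillary electrophoresis, gives the signal. HepG2 cells bearing cis-regulated reporter constructs were treated 24 h; activity fitted bidirectionally relative to DMSO negative control.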

[14] = biological target: Aryl hydrocarbon receptor (Homo sapiens) (UniProt P35869); experiment: ATG_Ahr_CIS: Attagene CIS-FACTORIAL HepG2 Assay for human Aryl Hydrocarbon Receptor (Ahr) (AID 2282930); details: HepG2 AhR cis-factorial reporter transcription; actives raise or lower the signal
Aryl hydrocarbon receptor (Homo sapiens), sequence (P35869 whole entry, looked up): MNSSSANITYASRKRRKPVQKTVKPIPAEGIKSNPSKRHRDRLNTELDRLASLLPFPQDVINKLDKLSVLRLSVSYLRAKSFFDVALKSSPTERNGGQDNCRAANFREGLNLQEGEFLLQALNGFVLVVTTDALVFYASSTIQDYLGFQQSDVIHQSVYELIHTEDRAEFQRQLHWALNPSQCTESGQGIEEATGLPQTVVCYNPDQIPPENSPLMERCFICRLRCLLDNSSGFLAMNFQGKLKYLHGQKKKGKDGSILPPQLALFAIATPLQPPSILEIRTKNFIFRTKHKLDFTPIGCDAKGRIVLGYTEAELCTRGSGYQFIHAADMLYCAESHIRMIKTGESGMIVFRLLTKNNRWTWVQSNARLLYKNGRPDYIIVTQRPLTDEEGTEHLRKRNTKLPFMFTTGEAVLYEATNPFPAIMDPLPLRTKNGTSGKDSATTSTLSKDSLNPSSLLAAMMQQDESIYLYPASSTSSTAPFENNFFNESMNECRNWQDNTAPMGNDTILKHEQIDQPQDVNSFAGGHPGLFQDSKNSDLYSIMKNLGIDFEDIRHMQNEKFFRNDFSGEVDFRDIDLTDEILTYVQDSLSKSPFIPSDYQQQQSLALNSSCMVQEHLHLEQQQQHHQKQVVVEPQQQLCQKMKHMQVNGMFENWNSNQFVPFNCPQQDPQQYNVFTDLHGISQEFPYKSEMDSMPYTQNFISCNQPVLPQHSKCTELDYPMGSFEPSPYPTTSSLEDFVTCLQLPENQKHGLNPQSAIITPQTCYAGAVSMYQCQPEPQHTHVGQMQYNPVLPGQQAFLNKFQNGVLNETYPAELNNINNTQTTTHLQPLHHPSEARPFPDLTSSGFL
In short: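 Transient MRTU transfection of HepG2 → 24 h compound exposure → total RNA, oligo(dT) RT → PCR, 6-FAM extension, HpaI cut → CE fluorescence. DMSO = baseline; bidirectional curve fit.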

[15] = ATG_AP_1_CIS: Attagene CIS-FACTORIAL HepG2 Assay for human Activator Protein 1 (AP-1) (AID 2282931); details: HepG2 Attagene cis-factorial AP-1 reporter mRNA; actives raise or lower the signal
In short: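 Multiplexed HepG2 reporter assay, 24 h dosing. mRNA induction detected by RT-PCR plus capillary electrophoresis. Activity fitted in both directions against DMSO.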

[16] = ATG_AP_2_CIS: Attagene CIS-FACTORIAL HepG2 Assay for human Activator Protein 2 (AP-2) (AID 2282932); details: HepG2 AP-2 cis-reporter, Attagene transcription factor profiling; actives raise or lower the signal
In short: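 Endogenous transcription factor activity is reported through transfected multiplex reporter constructs in HepG2, after 24 h of compound exposure. Transcripts were quantified by RT-PCR and capillary electrophoresis of fluorescent fragments. Bidirectional fit against DMSO.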

[17] = ATG_BRE_CIS: Attagene CIS-FACTORIAL HepG2 Assay for human Bone Morphogenetic Protein (BMP) Response Element (BRE) (AID 2282933); details: HepG2 BMP response element reporter, Attagene transcription factor profiling; actives raise or lower the signal
In short: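 Multiplexed cis-reporter assay, HepG2, 24 h exposure. mRNA from reporter units quantified via RT-PCR/CE; DMSO baseline; bidirectional curve fit.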

[18] = biological target: Retinoic acid receptor alpha (Homo sapiens) (UniProt P10276); experiment: ATG_DR5_RAR_CIS: Attagene CIS-FACTORIAL HepG2 Assay for human Retinoic Acid Receptor Alpha (RARE), DR5 submotif (AID 2282934); details: HepG2 Attagene cis-factorial RARE DR5 reporter, mRNA; actives raise or lower the signal
Retinoic acid receptor alpha (Homo sapiens), sequence (P10276 whole entry, looked up): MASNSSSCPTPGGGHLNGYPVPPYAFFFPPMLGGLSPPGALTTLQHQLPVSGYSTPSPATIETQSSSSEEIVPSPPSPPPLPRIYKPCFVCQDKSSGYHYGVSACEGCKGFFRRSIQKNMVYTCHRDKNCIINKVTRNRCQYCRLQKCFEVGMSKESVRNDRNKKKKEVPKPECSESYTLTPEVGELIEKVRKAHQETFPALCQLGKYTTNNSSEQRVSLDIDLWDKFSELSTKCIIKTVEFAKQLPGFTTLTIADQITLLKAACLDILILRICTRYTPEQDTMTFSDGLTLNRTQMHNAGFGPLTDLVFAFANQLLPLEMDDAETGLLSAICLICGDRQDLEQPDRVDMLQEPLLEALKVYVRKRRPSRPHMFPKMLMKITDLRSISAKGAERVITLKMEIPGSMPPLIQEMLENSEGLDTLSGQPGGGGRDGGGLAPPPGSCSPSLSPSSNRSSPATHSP
In short: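 Transient MRTU transfection of HepG2; 24 h compound treatment; TriZol RNA, oligo(dT) RT, PCR, FAM labelling, capillary electrophoresis. Bidirectional fit vs DMSO. Endogenous TF activity at DR5 RARE.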

[19] = biological target: Transcription factor E2F1 (Homo sapiens) (UniProt Q01094); experiment: ATG_E2F_CIS: Attagene CIS-FACTORIAL HepG2 Assay for human E2F Transcription Factor 1 (AID 2282935); details: HepG2 Attagene cis-reporter, E2F reporter RNA transcripts; actives raise or lower the signal
Transcription factor E2F1 (Homo sapiens), sequence (Q01094 whole entry, looked up): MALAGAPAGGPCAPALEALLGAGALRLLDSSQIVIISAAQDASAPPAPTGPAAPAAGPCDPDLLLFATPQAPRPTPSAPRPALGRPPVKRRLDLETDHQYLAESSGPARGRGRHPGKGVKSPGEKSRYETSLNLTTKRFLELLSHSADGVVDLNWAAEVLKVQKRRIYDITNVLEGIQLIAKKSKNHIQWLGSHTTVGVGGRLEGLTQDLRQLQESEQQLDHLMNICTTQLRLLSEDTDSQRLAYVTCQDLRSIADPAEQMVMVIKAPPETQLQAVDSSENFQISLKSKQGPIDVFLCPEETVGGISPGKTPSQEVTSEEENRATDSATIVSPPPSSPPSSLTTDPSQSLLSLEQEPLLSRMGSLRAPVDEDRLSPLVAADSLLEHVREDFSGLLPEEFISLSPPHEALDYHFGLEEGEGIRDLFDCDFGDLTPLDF
In short: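 Gain or loss of reporter transcript, fitted against DMSO, reflects E2F1-driven transcription. Transiently transfected HepG2 dosed 24 h before RNA isolation. Quantified by fluorescent RT-PCR products separated by capillary electrophoresis.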

[20] = APR_HepG2_p53Act_72hr: Apredica 72-hour HepG2 Assay for p53 Activation (AID 2282923); details: high-content imaging, actives raise or lower the signal;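 also: average cellular p53 protein immunofluorescence intensity in HepG2 cells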
In short: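 After 72 h with compound (ten points, 0.39 to 200 uM, final DMSO 0.5% v/v), fixed HepG2 cells were labelled with sheep anti-p53 and Hoechst 33342 and imaged; gain or loss versus DMSO scored.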

Measured: AC50

CCc1cnc(C2=NC(C)(C(C)C)C(=O)N2)c(C(=O)O)c1 (configuration not stated)
not listed: [20]
inactive: all other assays above

CCOP(=S)(OCC)Oc1cc(C)nc(C(C)C)n1
active: [12] 29.8 µM | [13] 50 µM | [14] 16.3 µM
not listed: [18]
inactive: all other assays above

CCC(CC)Nc1c([N+](=O)[O-])cc(C)c(C)c1[N+](=O)[O-]
active: [4] 108 µM | [13] 37.9 µM
not listed: [18]
inactive: all other assays above

O=[N+]([O-])c1cc(C(F)(F)F)c(Cl)c([N+](=O)[O-])c1Nc1ncc(C(F)(F)F)cc1Cl
active: [1] 1.13 µM | [3] 0.767 µM | [4] 100 µM | [11] 7.85 µM | [13] 11.1 µM | [14] 19.1 µM | [15] 2.7 µM | [17] 2.63 µM | [19] 9.39 µM
inactive: [2] | [5] | [6] | [7] | [8] | [9] | [10] | [11] | [12] | [13] | [14] | [15] | [16] | [17] | [18] | [19]
